From PubChem BioAssay (NCI)
This is part of a sample that, as a whole, favours compounds with a hit. Of some 83,000 tested, about 20% had one in any assay.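 Plates (96-well) were seeded with cells, treated with compound at one concentration, and incubated for 48 hours before percent growth was determined.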 A number with no mark means an inactive call. Calls of active or inactive are those of the source. How the source made its calls: active means growth percent below 10; inactive means the rest.

These compounds were tested on HL-60(TB) leukemia (assay: NCI-60 one-dose screen, 48 h (100 = growth as untreated, 0 = no growth, -100 = all killed)). Settings: 10 µM unless noted.

With `CCN1C(=O)N(CC)C2Nn3c(s/c(=C4\C(=O)N(CCC(C)C)c5ccccc54)c3=O)=NC21` (stereo not given) as the compound, how does the growth read?
Its growth is 83.1%.

How did the growth turn out when `O=S(O)c1cc(Cl)cc(Cl)c1OCc1ccccc1` was run?
Its growth is 109%.

Which growth does the source give for `CN(C)CCCSc1ccccc1NC1=C(Cl)C(=O)C(Nc2ccccc2SCCCN(C)C)=C(Cl)C1=O` here?
Its growth is -34.8% (active).

Which growth does the source give for `C#C[C@]1(O)CC[C@H]2[C@@H]3CC=C4c5nc(Nc6ncccn6)sc5CC[C@]4(C)[C@H]3CC[C@@]21C` here?
The growth was 60.4%.

How did the growth turn out when `COc1cc(-c2ccc(-c3ccc(C(=N)N)cc3)s2)cc(OC)c1OC` was run?
The growth was 3.15% (active).

With `NC(=O)c1cc(I)ccc1NC(=O)COc1ccccc1` as the compound, how does the growth read?
Its growth is -20.5% (active).

With `COc1cc2c(cc1O)CC[C@@H]1[C@@H]2CC[C@]2(C)[C@@H](NCCN(C)C)CC[C@@H]12` as the compound, how does the growth read?
The growth was -67.7% (active).

How did the growth turn out when `Cc1cccc2c1O/C(=C\c1ncc([N+](=O)[O-])n1C)C2=O` was run?
Its growth is -9.87% (active).

Which growth does the source give for `CC1=CNNc2c3ncnc-3ncn21` here?
The growth was 99.8%.

For `COC(=O)c1c2c(c(C)[n+]([O-])c1C)C(=O)C=C(NCc1ccc(Cl)cc1)C2=O`, which growth is on record?
The growth was -30.5% (active).

`CC(C)C(C)C(N)C(=O)O` (stereo not given) was tested. Which growth did it give?
The growth was 97.9%.

How did the growth turn out when `Fc1ccc(Cc2ccc(F)cc2)cc1` was run?
Its growth is 103%.

`COC(=O)CNc1nc(N(C)O)nc(N(C)O)n1` was tested. Which growth did it give?
Its growth is -7.42% (active).

How did the growth turn out when `COc1ccc2nc(-c3ccc(Cl)cc3)cc(-c3nnc(SC/C(=N\O)c4ccccc4)n3-c3ccccc3)c2c1` was run?
The growth was 55.4%.

`O=S(=O)(Nc1ncccn1)c1ccc(Nc2ccc3nnc(-c4ccncc4)n3n2)cc1` was tested. Which growth did it give?
The growth was 101%.
